Only some compounds are listed: those with a hit (about 11% of all), similar ones and a draw of the others.
NIH3T3 tox: kills NIH 3T3 cells; NIH 3T3 viability, CellTiter-Glo ATP luminescence, 48-72 h; Potency, µM (titrated, usually from 96.7 µM), inactives show top-dose activity change, negative = cytotoxicity, most hits filed as inhibitors; hit rate 4.3% among 94,000; AID 1345082; note: nearly all actives have a fitted effect of over 55% in size
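Cells were seeded at 400 per well, treated with pin-transferred compound, and kept 48 or 72 hr at 37 °C before CellTiter-Glo addition and luminescence imaging of cellular ATP.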
NPR1 antag: human Npr1 receptor antagonism | Potency, µM (titrated, usually from 46.3 µM), for inactives: at the top dose activity change, negative = inhibition, most hits filed as inhibitors | AID 1347048 | HEK293 hNpr1 GloSensor cGMP, ANP-stimulated luminescence | hit rate 1.6% among 76,000 | P16066; calls by dose curve; note: nearly all actives have a fitted effect of over 60% in size
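Compound pre-incubated 30 min at room temperature on GloSensor-loaded HEK293 cells stably carrying hNpr1 and the pGS-40F cGMP biosensor. Stimulation uses hNppA at 0.1 nM final; luminescence is taken at baseline and 20 min post-agonist.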
Luciferase inh: blocks purified firefly luciferase enzyme activity; Potency, µM (series often up to 115 µM), most hits filed as inhibitors; hit rate 2.5% among 76,000; AID 1347043; P08659; purified P. pyralis luciferase, luminescence, biochemical; note: nearly all actives have a fitted effect of over 65% in size
Target sequence (P08659 whole entry, looked up): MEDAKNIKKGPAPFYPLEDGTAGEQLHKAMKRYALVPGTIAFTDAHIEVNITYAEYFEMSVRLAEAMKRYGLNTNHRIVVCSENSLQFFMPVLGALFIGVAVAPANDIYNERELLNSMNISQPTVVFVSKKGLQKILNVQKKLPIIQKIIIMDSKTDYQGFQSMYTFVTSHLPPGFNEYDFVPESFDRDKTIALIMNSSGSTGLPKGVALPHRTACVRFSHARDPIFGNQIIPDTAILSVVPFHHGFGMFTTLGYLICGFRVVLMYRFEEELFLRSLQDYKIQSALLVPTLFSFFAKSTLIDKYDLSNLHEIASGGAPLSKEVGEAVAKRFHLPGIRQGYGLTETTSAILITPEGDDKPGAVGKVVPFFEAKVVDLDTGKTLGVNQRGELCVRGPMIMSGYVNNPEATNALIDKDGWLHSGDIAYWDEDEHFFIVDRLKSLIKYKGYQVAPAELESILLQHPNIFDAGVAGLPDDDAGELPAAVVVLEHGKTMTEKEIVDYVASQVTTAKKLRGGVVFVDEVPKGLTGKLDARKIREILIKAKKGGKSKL
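Cell-free enzyme assay, 10nM P. pyralis luciferase, luciferin and ATP each at 10uM. Inhibition profiled over a 6-point titration, read as luminescence.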
HEK293 tox: kills HEK 293 cells. HEK 293 viability, ATP luminescence (CellTiter-Glo), 48-72 h. Potency, µM (series often up to 115 µM), for inactives: at the highest dose activity change, negative = cytotoxicity, hits mostly inhibitors. hit rate 6.6% among 94,000; note: nearly all actives have a fitted effect of over 60% in size
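Viability of HEK 293 cells, plated at 250 cells/well, was judged by cellular ATP after compound treatment for 48 or 72 hr. Luminescence was imaged 10 min after CellTiter-Glo addition at room temperature.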
* = called active by the depositor; i = inactive; u = inconclusive; x = no result given; [ ] = remark or other dose. Unless noted, calls come from the whole dose curve; as a rule, active = well fitted curve in the direction sought with a large enough effect; inconclusive = small, poorly fitted or top-dose-only effect, or another doubt; inactive = no such curve, though single readings can be large; an effect the other way counts as inactive or inconclusive. % is set by controls: 0 for no effect and ±100 for the full control effect; potency is the fitted concentration of half-maximal effect.

SMILES	NIH3T3 tox	NPR1 antag	Luciferase inh	HEK293 tox
COc1cccc(CNC[C@H]2O[C@H](Cc3cc(-c4ccccc4)on3)CC[C@@H]2O)c1	u	-27.4%[70.6 µM]	i	112µM*
COc1ccccc1-c1cc(C(=O)NC2CCOC2)c2cnn(C)c2n1 (stereo unspecified)	-17.3%[138 µM]	x	x	3.9%[172 µM]
CCC(=O)C(=O)N1CCC2(CCCN(Cc3ccc(C(C)C)cc3)C2=O)C1 (stereo unspecified)	u	-11.0%	i	u
O=C1N[C@@H]2CCN(C(=O)c3ccc(-c4ccccc4)cc3)[C@@H]2C(=O)N1Cc1ccccc1	112µM*	-3.1%[70.6 µM]	u	u
Cc1cccc(C2CCCN(C(=O)c3cn(CCc4ccccc4)nn3)C2)c1 (stereo unspecified)	u	-3.6%	i	39.8µM*
O=C(CNC(=O)c1cccc(-c2ccsc2)c1)NCc1ccccc1F	-9.8%	x	x	i
Cc1cccc(-c2ccc3c(c2)C(=O)N2CC[C@H](NC(=O)c4cccnc4)C[C@H]2C(=O)N3)c1C	-19.5%	-2.4%	i	u
COc1cc(-c2nccc3c(=O)cc(N(C)c4ccccc4)oc23)ccn1	10µM*	2.0%[70.6 µM]	i	u
CC(C)CNc1ccc2c(n1)C(C)(C(=O)NC1CCC(O)CC1)CN(Cc1ccccc1)C2 (stereo unspecified)	44.7µM*	-11.2%	i	u
O=C(Nc1ccc([C@@H](O)[C@H]2COCC(=O)N2Cc2cccnc2)cc1)c1ccccc1	-5.6%[174 µM]	3.6%[70.6 µM]	i	-2.9%[172 µM]
CC1(c2ccccc2)N(Cc2ccccc2C#N)C(=O)OC12CCN(Cc1ccccc1F)CC2 (stereo unspecified)	u	-16.3%	i	u
CNC(=O)c1cccc(-c2cnc3[nH]cc(CC(=O)N4CCC(OC)CC4)c3c2)c1	89.1µM*	2.4%[70.6 µM]	u	-23.7%[172 µM]
CC1=C[C@@H](CNCCN(C)C)[C@H](C(C)C)C[C@H]1Cc1nnc(-c2ccc(C)cc2)o1	35.5µM*	-3.1%[70.6 µM]	i	35.5µM*
CSc1ccc(-c2cccc(CN)c2)cc1	25.1µM*	x	x	u
CCC1Oc2ccc(NC(=O)c3ccccc3)cc2CN(Cc2cc(F)cc(F)c2)C1=O (stereo unspecified)	u	-21.8%	i	14.1µM*
CC1(C)CNC(=O)c2nc(CCSCc3ccco3)[nH]c2C1	0.1%	-1.1%	i	0.3%
O=C(c1ccc(F)cc1)N1Cc2[nH]cnc2C[C@H]1c1nc(-c2ccc3c(c2)OCO3)no1	u	-18.5%[70.6 µM]	31.6µM*	u
CC(C)(C)c1ccnc(N[C@H]2CO[C@H]3[C@@H]2OC[C@@H]3NC(=O)CCCC(=O)O)n1	1.3%[174 µM]	-3.2%[70.6 µM]	i	-2.0%[172 µM]
CC(C)C[C@@H]1N[C@H](C(=O)NCC2CC2)Cc2cn(Cc3ccccn3)c3cccc1c23	39.8µM*	-17.8%[70.6 µM]	i	44.7µM*
Cc1ccc(NC(=O)N2CCC(CCNC(=O)C3CCCC3)CC2)cc1	-5.8%	-0.7%	i	0.9%
COC1CCN(C(=O)c2ccnc(-c3nnc4ccc(Nc5ccccc5)nn34)c2)CC1	u	-0.9%[70.6 µM]	i	89.1µM*
COc1ccc(CN2CC3(CCN(S(=O)(=O)c4ccc(F)cc4)CC3)C2=O)cc1	-23.0%	-3.9%	i	89.1µM*
Cc1noc(C)c1CN1C[C@H]2[C@H](C1)[S+](=O)([O-])C(C)(C)C(=O)N2CCOc1ccccc1	39.8µM*	0.8%	i	-17.1%
COCCn1c(=O)c2c(n1Cc1ccccc1)CN(C(=O)c1cc3ccccc3n1C)CC2	28.2µM*	-1.1%	i	-10.9%
COCCCNc1cc(-c2cccc(C(F)(F)F)c2)nc2c(C)noc12	u	-15.8%[70.6 µM]	i	79.4µM*
SMILES	NIH3T3 tox	NPR1 antag	Luciferase inh	HEK293 tox
COc1ccc(-c2ccc3c(c2)C(=O)N2CCN(C(=O)CC(C)(C)C)C[C@@H]2C(=O)N3)cc1	u	-1.4%[70.6 µM]	i	u
CC1=C[C@@H](CN(C)CCC#N)[C@H](C(C)C)C[C@H]1Cc1nnc(-c2ccc(C)cc2)o1	u	u	i	50.1µM*
Cc1cccc(C(=O)N2CCC(Cc3nc(-c4cnccn4)no3)CC2)c1	-39.7%	-8.7%	i	-15.7%
COc1ccc(-c2nc(C(=O)NCc3cccnc3)n3ccccc23)cc1	u	0.5%	i	u
O=C1[C@H]2CN(Cc3ccc(C(F)(F)F)cc3)C[C@H]2C(=O)N1CCc1ccccc1	22.4µM*	-28.9%	i	35.5µM*
CC1(c2ccccc2)N(Cc2ccccc2C#N)C(=O)OC12CCN(Cc1ccccn1)CC2 (stereo unspecified)	-18.1%	-13.9%	i	u
O=C(NC1CCCc2ccccc21)C1(c2ccc(Cl)cc2)CCOCC1 (stereo unspecified)	-36.3%	x	x	-42.9%
COc1ccc(C(=O)N2CCC(Cc3nc(C(C)C)no3)CC2)cc1OC	-45.3%	u	i	u
CN1c2cc(C(=O)Nc3ccc(OC(F)(F)F)cc3)ccc2C(=O)N2CCCCC21 (stereo unspecified)	u	u	u	-24.9%
N#Cc1ccc(C(=O)N[C@H]2[C@H](O)[C@H](O)C[C@@H]2c2ccc(C(F)(F)F)nc2)cc1	-23.2%[174 µM]	6.8%[70.6 µM]	i	i
O=c1n(-c2ccncc2)nc2n1CCN(Cc1ccsc1)C2	u	-6.8%[70.6 µM]	u	u
Cc1csc(NC(=O)c2cnc3c(c2)N(C(=O)CCc2ccccc2)CCC3)n1	89.1µM*	-1.0%[70.6 µM]	i	u
COc1ccc(C2NC(=O)N(Cc3nc(C4CCCCC4)no3)C3=C2C(=O)OC3)cc1 (stereo unspecified)	u	u	i	u
CCOc1ccc(NC(=O)c2ccc3c(c2)N(CC)C2CCCCCN2C3=O)cc1 (stereo unspecified)	u	-2.5%	i	u
OCC1(CN2CCCC2)CCN(Cc2cc(F)cc(Cl)c2)CC1	u	6.1%	i	u
Cc1nn2c(c1-c1cccnc1N1CCOCC1)N(C(=O)c1ccc(Oc3ccccc3)cc1)CCC2	-30.2%	-2.0%	i	u
O=C(N[C@H]1CO[C@H]2[C@@H]1OC[C@@H]2n1cc(-c2ccccc2)nn1)c1ccc(C(F)(F)F)cc1	u	u	i	39.8µM*
CCc1c(C(=O)N2CCC(CO)(Cc3ccccc3)CC2)[nH]c2ccccc12	u	-8.4%	i	20µM*
CN(C)c1ccc(-c2noc([C@@H]3CCCN3Cc3ccc(CO)o3)n2)cn1	3.1%[174 µM]	0.6%[70.6 µM]	u	0.0%[172 µM]
CC(=O)Nc1ccc(OCC(=O)NCc2ccccc2F)nc1	-19.2%	-1.1%	i	0.9%
CN(C)CCNC(=O)C[C@@H]1c2nc(NC(=O)c3ccco3)sc2C[C@@H]2[C@](C)(CO)[C@H](O)CC[C@]21C	u	0.0%	i	2.2%
COc1ccc(Nc2ccc3nnc(-c4ccccn4)n3n2)cc1	u	-22.9%[70.6 µM]	i	70.8µM*
Cc1ccc(-c2nc(C(=O)NCc3cc(F)cc(F)c3)no2)cc1	u	5.0%	i	31.6µM*
COC(=O)[C@@H]1Cc2c([nH]c3ccccc23)[C@H]2C[C@@H](NCCNC(C)=O)C[C@@H](c3ccc(C(F)(F)F)cc3)N21	20µM*	-9.0%	i	25.1µM*
O=C(NCC1CN(C(=O)Cc2ccccc2)CC12CN(c1ccccc1)C2)C1CC1 (stereo unspecified)	u	-3.7%[70.6 µM]	i	-6.5%[172 µM]
O=C(O)C1CCc2sc(C(=O)N3CCOCC3)cc2C1 (stereo unspecified)	2.4%	-0.8%	i	-4.1%
CC#CCn1cc2c3c(cccc31)[C@H](CC(C)C)N[C@H](C(=O)NC(C)C)C2	70.8µM*	-2.0%[70.6 µM]	i	50.1µM*
COc1ccccc1-c1ccc(CN2CCC(NC(=O)N(C)C)C2)cc1 (stereo unspecified)	-20.2%	x	x	u

Assay outcomes (PubChem)
